# From PubChem BioAssay
# Hits are enriched below; roughly 3.6% of the tested compounds scored in any of these assays.
# Wnt act – Wnt/beta-catenin pathway activators, primary screen, cell-based, plate reader, single point; activation, % at 9.35 µM; 300,000 compounds, 1.2% hits; Wnt/beta-catenin reporter cell assay, activator; in the data active means activation above about 30%, passing the limit was not always enough;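 further: 0% = neutral control wells and 100% = positive control wells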
# A3G deaminase – APOBEC3G DNA deaminase inhibitors, primary screen, biochemical, fluorescence, single-stranded DNA substrate, uHTS. DNA dC->dU-editing enzyme APOBEC-3G (Homo sapiens), Q9HC16. recombinant A3G, ssDNA deamination FAM/TAMRA fluorescence. inhibition, % at 20 µM. 330,000 compounds, 0.28% hits;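 active means inhibition of at least 40% at 20 µM, with no more than 30% in the related APOBEC3A deaminase screen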;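 further: plate controls were DMSO wells with A3G for no effect and wells lacking A3G enzyme for full effect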
# Target sequence (Q9HC16 whole entry, looked up): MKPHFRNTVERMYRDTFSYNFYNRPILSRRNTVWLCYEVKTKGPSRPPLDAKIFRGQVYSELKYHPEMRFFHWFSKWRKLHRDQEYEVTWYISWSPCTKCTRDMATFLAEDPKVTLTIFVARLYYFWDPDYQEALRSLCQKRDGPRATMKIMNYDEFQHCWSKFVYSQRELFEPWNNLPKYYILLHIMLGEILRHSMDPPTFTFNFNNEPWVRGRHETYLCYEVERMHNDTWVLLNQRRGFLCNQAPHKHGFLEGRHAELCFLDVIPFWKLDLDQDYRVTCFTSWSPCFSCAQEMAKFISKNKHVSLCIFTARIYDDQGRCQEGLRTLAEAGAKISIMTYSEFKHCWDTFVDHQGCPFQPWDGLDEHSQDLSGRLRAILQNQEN
# A3A deaminase – APOBEC3A ssDNA deaminase inhibitors, primary screen, selectivity assay for APOBEC3G inhibitor project, biochemical, FAM/TAMRA oligo cleavage fluorescence; recombinant A3A, FAM/TAMRA ssDNA deamination fluorescence; 330,000 compounds, 0.41% hits; AID 493011, 2011; inhibition, % at 20 µM;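 active means at least 40% inhibition at 20 µM here, with at most 30% in a related deaminase screen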;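 further: plate controls were A3A with DMSO for no effect and wells lacking A3A enzyme for full effect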
# Target sequence (P31941 whole entry, looked up): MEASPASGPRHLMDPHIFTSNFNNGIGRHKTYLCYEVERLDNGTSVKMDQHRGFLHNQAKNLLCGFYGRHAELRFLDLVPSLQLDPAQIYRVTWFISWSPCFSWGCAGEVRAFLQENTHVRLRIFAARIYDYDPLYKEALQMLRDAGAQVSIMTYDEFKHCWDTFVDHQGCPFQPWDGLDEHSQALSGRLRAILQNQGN
# esBAF inh – Bmi1 luciferase reporter increase in mESCs, primary screen, esBAF inhibitor project, mouse ES cells, Bmi1 luciferase knock-in, single point. 350,000 compounds, 2% hits. AID 602393, 2012. 24 h; 100% = twice the neutral-well signal. reporter increase, % at 12.5 µM; in the data active means activation above about 40%;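 further: 0% = median of the plate's neutral control wells and 100% = double that signal; a rise in the Bmi1 reporter signal indicates esBAF inhibition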
# MITF act – activators of MITF-driven TRPM1 promoter reporter, primary screen, cell-based, SK-MEL-5, luciferase, single point. 300,000 compounds, 0.75% hits. SK-MEL-5 TRPM1-promoter luciferase, 24 h; % of positive control, neutral wells = 0. activation, % at 12.5 µM;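 active means mean activation of at least 80% with every replicate also reaching 80%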;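 further: 0% = neutral control wells and 100% = parthenolide positive control wells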
# PHOSPHO1 inh – PubChem AID 1565; Phosphoethanolamine/phosphocholine phosphatase (Homo sapiens), Q8TCT1; recombinant PHOSPHO1, absorbance phosphatase assay; inhibition, % at 13.3 µM; 290,000 compounds, 1.1% hits; in the data active means inhibition above about 60%
# A3A conf – APOBEC3A deaminase inhibitors, retest, confirmation, selectivity assay for APOBEC3G inhibitor project, biochemical, single concentration, fluorescence readout | shares compounds with A3A deaminase | recombinant A3A, ssDNA deaminase UDG fluorescence assay | inhibition, % at 20 µM | 1,400 compounds, 63% hits | AID 493151, 2011;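 active means inhibition reaching a set limit, 80% of the first screen's cutoff, at 20 µM in any replicate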;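 further: plate controls were DMSO wells with A3A for no effect and wells lacking A3A enzyme for full effect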
# UDG A3A counter – E. coli UDG inhibitors, confirmation, counter-screen for APOBEC3A inhibitor project, biochemical, single concentration, fluorescence, FAM/TAMRA oligo; shares compounds with A3A deaminase; UDG counterscreen, FAM/TAMRA uracil oligo fluorescence; inhibition, % at 20 µM; 1,000 tested, under 10 active; AID 504714, 2011; call rule not given here
# * = called active by the depositor; ? = inconclusive; . = not tested or not shown.
SMILES,Wnt act,A3G deaminase,A3A deaminase,esBAF inh,MITF act,PHOSPHO1 inh,A3A conf,UDG A3A counter
Cc1ccc(C)c(NC(=O)c2ncn[nH]2)c1,-14,12,45*,-6,-2,10,41*,-1
CC(C)CN(C(=O)COC(=O)c1cc2c(s1)CCC2)C1CCS(=O)(=O)C1 (stereo not drawn),-1,18,45*,10,2,3,44*,.
COc1ccc(-c2nnc(SC(C)C(=O)NNC(=O)c3ccc(C)cc3)o2)cc1 (stereo not drawn),.,-4,-1,.,3,8,.,.
COc1ccccc1OC(C)C(=O)N1CCN(Cc2ccc3c(c2)OCO3)CC1 (stereo not drawn),-1,13,57*,-7,-8,3,48*,-3
O=C1CCCC(O)=C1Sc1ccccc1C(=O)O,-3,6,55*,-3,-5,22,57*,-6
COc1ccc(C(=O)NC(C)c2nnc(SCc3ccc(Cl)c(Cl)c3)n2C)cc1 (stereo not drawn),.,16,57*,5,-17,82*,60*,-2
COc1cc(Cl)cc(/C=C/c2ccc3cccc(O)c3n2)c1OC,17,-1,-1,30,11,6,.,.
CC[N+](CC)(CC)CCOc1cccc(OCC[N+](CC)(CC)CC)c1OCC[N+](CC)(CC)CC,.,20,75*,-4,-5,.,92*,-3
O=C(O)c1ccc(N/N=C/C=C/c2ccc([N+](=O)[O-])o2)cc1,1,25,48*,11,15,26,41*,.
CN(C)C(=O)C[C@@H]1CC[C@H]2[C@@H](COC[C@@H](O)CN2C(=O)C2CC2)O1,.,.,.,-5,.,.,.,.
COc1ccc(-c2nnc(SCC(=O)c3cccs3)o2)cc1,.,-7,-6,.,?,-6,.,.
CC(C)n1c(SCC(=O)Nc2nncs2)nnc1-c1ccco1,.,23,66*,.,.,18,53*,-2
CC(=O)Nc1nnc(SCC(=O)NCC2CCCO2)s1 (stereo not drawn),.,10,41*,2,1,86*,40*,5
Cn1c(Cc2ccccc2)nnc1SCCC(=O)Nc1ccccc1,-1,16,69*,-2,.,-17,74*,-4
O=C(C[C@@H]1C[C@@H]2c3cc(NC(=O)NC4CCCC4)ccc3O[C@@H]2[C@H](CO)O1)NCc1ccc(Oc2ccccc2)cc1,.,.,.,-4,.,.,.,.
O=C(COc1ccccc1Cl)N1CCN(c2ccccn2)CC1,-5,7,42*,-1,2,.,2,.
O=C(Nc1ccc(Br)cc1)c1cccc(-n2cnnn2)c1,1,-2,51*,1,8,4,-5,2
C[C@@H]1CN([C@H](C)CO)C(=O)c2cc(NC(=O)c3ccccc3)ccc2O[C@@H](C)CCCCO[C@@H]1CN(C)Cc1ccc(C(=O)O)cc1,.,.,.,4,.,.,.,.
COc1ccc(NC(=O)N(C)C[C@@H]2OCc3cn(nn3)CCCC(=O)N([C@H](C)CO)C[C@@H]2C)c(OC)c1,.,.,.,0,.,.,.,.
COc1ccc2c(C)cc(SCC(=O)Nc3nsc(-c4ccc(C)cc4)n3)nc2c1,3,-2,-2,1,-1,-6,.,.
CC(=O)Nc1cc(-c2ccccc2)ccc1O,0,16,47*,-8,.,90*,60*,-3
CC(C)Oc1cccc(C(=O)C2CCCN(Cc3cnc(N4CCCC4)s3)C2)c1 (stereo not drawn),1,-2,1,.,-12,37,.,.
N#Cc1cccc(NC(=O)Cn2c3[n+](c4ccc(C(F)(F)F)cc42)CCCCC3)c1,.,28,42*,.,10,-9,60*,-3
O=c1oc(-c2ccccc2NS(=O)(=O)c2ccccc2)nc2ccccc12,-1,-1,50*,-2,8,12,-2,-3
O=C(/C=C/c1ccco1)N1CCN(S(=O)(=O)c2ccccc2)CC1,-4,14,41*,1,-5,.,29,.
SMILES,Wnt act,A3G deaminase,A3A deaminase,esBAF inh,MITF act,PHOSPHO1 inh,A3A conf,UDG A3A counter
COc1ccc(S(=O)(=O)N(C)C[C@H]2OCCCC[C@H](C)Oc3ccc(NS(=O)(=O)c4cccs4)cc3C(=O)N([C@H](C)CO)C[C@H]2C)cc1,.,.,.,-4,.,.,.,.
CSc1nnc(-c2ccccc2Cl)o1,.,-5,-2,21,33,4,.,.
O=C(COC(=O)c1cccs1)c1ccc2c(c1)OCCO2,-2,3,4,19,46,11,.,.
COc1ccc(N2CCN(C(=O)c3ccc(-c4ccccc4)cc3)CC2)cc1,0,-2,-3,2,-6,20,.,.
CCCCN(C(=O)c1cnccn1)c1c(N)n(CCC)c(=O)[nH]c1=O,0,20,45*,-7,11,.,46*,-2
O=C(NCc1ccccc1)c1csc(-c2cccnc2)n1,-1,11,11,.,5,4,.,.
O=C(NCCC1=CCCCC1)c1cc(COc2c(F)cccc2F)on1,1,-7,-5,14,16,20,.,.
O=C(C[C@@H]1C=C[C@@H](NC(=O)c2ccncc2)[C@H](CO)O1)Nc1ccc(-c2ccccc2)cc1,.,.,.,6,.,.,.,.
Cn1ccsc1=NC(=O)c1ccc(=O)[nH]c1,0,18,59*,-6,-6,28,4,.
O=C1C2C(C(=O)N1/N=C/c1cc([N+](=O)[O-])c(O)cc1O)C1C=CC2C12CC2 (stereo not drawn),-1,19,78*,.,-9,8,74*,-2
O=C(CSc1nnc(NC(=O)c2ccc3c(c2)OCO3)s1)NCc1ccco1,11,-3,88*,.,-5,48,-2,2
O=C(NC1CCCC1)C(c1ccncc1)N(C(=O)c1ccco1)c1ccc(Cl)cc1 (stereo not drawn),-1,-8,-3,5,-8,20,.,.
COc1ccc(-c2cc(C(=O)N3CCN(c4ncccn4)CC3)c3ccccc3n2)cc1OC,-1,-1,27,0,17,.,.,.
CCOc1cc(/C=C/c2ccc3cccc([N+](=O)[O-])c3n2)ccc1O,14,-5,-3,.,4,-5,.,.
CCN(CC)C(=O)Cn1cc(SCC(=O)NC)c2ccccc21,0,11,83*,.,-5,-5,1,.
